A number with no mark means an inactive call. Results filed as inconclusive are left out. Activity calls are given as the source filed them. Unless noted, calls follow the shape of the dose curve; as a rule, active = well fitted curve in either direction with a large enough effect (not every such curve was filed as active); inconclusive = small, poorly fitted or top-dose-only effect, or another doubt; inactive = flat fitted curve, though single readings scatter.

Assay [1] addresses Lysosomal acid glucosylceramidase (Homo sapiens) (UniProt P04062). In words: Glucocerebrosidase-p2 (AID 348; in the data active = potency below about 10 µM; also: potency is read from the fitted curve at half-maximal effect). As to conditions: purified GBA, blue fluorogenic substrate, 40 min. In outline:
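Normal human glucocerebrosidase (0.2 nM) with blue fluorogenic substrate (80 uM final) in citrate/phosphate pH 5.9 with 10mM sodium taurocholate, 0.01% tween-20; 40 min RT, NaOH/glycine stop; fluorescence Ex 365/Em 440; AC50 from a titration from 0.6 nM upwards.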

The nature of assay [2]: AP1 Signaling Pathway (AID 357). Also: % is scaled to controls: 0 for no effect and ±100 for the full control effect. As to conditions: ME-180 AP-1-bla reporter, EGF-induced, beta-lactamase ratio, 5 h; at 7.69 µM (top of the series) unless noted. In outline:
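ME-180 cells with beta-lactamase reporter under AP-1 response element, stimulated with EC50 EGF; compounds tested in titration series, 5 h at 37 °C. CCF4 substrate added 2.5 h at room temperature; 460/530 nm emission ratio gave %activity and AC50.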

Assay [3] addresses Cytochrome P450 1A2 (Homo sapiens) (UniProt P05177). Description: p450-cyp1a2 (AID 410; calls by dose curve; also: potency is read from the fitted curve at half-maximal effect;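 as to activity change, negative = inhibition: -100% = full effect of reference inhibitor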). As to conditions: recombinant CYP1A2, luciferin-ME demethylation, luminescence; series mostly up to 57 µM. In outline: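 O-Demethylation of luciferin 6' methyl ether by human CYP1A2 is monitored as luciferase luminescence. Substrate sits at Km (100uM); enzyme is 20nM. Values are scaled to 57 uM furafylline as maximal inhibition.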

Assay [4] concerns the target Glucocorticoid receptor (Homo sapiens) (UniProt P04150). In words: GR-GFP Redistribution (AID 450;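 active = compounds whose dose series gives a full or clear partial fitted curve of increased nuclear translocation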; also: potency is read from the fitted curve at half-maximal effect). To be noted: U2OS GR-GFP nuclear translocation, laser cytometry, 2 h.
Assay [5] has the same target. In words: GR-EFC Redistribution (AID 451; calls by dose curve; also: potency is read from the fitted curve at half-maximal effect). To be noted: CHO-K1 GR-EFC translocation, beta-gal luminescence, 2 h. In outline:
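CHO-K1 cells expressing nuclear EA and GR-ED fragments of b-gal; compounds titrated up to 46 uM final, 2 h at 37 C. GR nuclear translocation read as complemented b-gal luminescence after 1 h RT detection.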

For assay [6], the target named is Mitogen-activated protein kinase 10 (Mus musculus) (UniProt Q61831). In words: JNK3 AlphaScreen Assay (AID 530).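 Also: kinase came from lysate of stimulated human HepG2 cells; signal reports phosphorylation of biotinylated GST-cJun 1-79 at Ser73 with 10 µM ATP; % is scaled to controls: 0 for no effect and ±100 for the full control effect.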 To be noted: JNK3 lysate, c-Jun phosphorylation; series mostly up to 57.1 µM. The gist of the method:
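Activity was read by AlphaScreen after JNK3-containing HepG2 lysate (cytokine pre-activated) phosphorylated biotinylated GST-cJun with 10 uM ATP at room temperature. Phospho-Ser73 cJun antibody with Protein-A acceptor beads provided detection.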
(Alpha assays give light when donor and acceptor beads are brought close together.)

The target in assay [7] is 3',5'-cyclic-AMP phosphodiesterase 4B (Homo sapiens) (UniProt Q07343). In words: qHTS Assay for Inhibitors of PDE-IV (AID 607; active = well fitted activation curve with a large enough effect in the main read-out, with a control signal flat, not every such curve was filed as active; also: % of control where 0% means no effect). To be noted: HEK293 ACTOne CNG channel cells, membrane potential fluorescence; series mostly up to 22.9 µM. In outline:
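HEK293 ACTOne cells with CNG channel (1000/well), endogenous PDE4; membrane potential dye, compounds up to 22.9 uM final. Fluorescence Ex 535/Em 590; RO 20-1724 (100 uM final) as reference.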

Assay [8] addresses Cytochrome P450 3A4 (Homo sapiens) (UniProt P08684). In words: qHTS Assay for Activators of Cytochrome P450 3A4 (AID 885; active = well fitted curve in the direction sought with a large enough effect; an effect the other way counts as inactive or inconclusive; also: nearly all actives have a fitted effect of over 65% in size). As to conditions: recombinant CYP3A4, Luciferin-PPXE luminescence, 60 min; series mostly up to 57.1 µM. The gist of the method:
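Human CYP3A4 dealkylates Luciferin-PPXE to luciferin, which luciferase detection converts to light. Substrate was at its KM (25uM), buffer 200mM KPO4, reaction 60 min at RT.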
In general terms: In qHTS, concentration-response curves come from the screen itself.

Assay [9] is described as follows: Confirmation and Secondary Assay for Modulators of Hemoglobin Beta Chain Splicing at IVS2 705 locus (AID 930; active = well fitted curve in the direction sought with a large enough effect; an effect the other way counts as inactive or inconclusive;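 also: HeLa cells stably expressing the EGFP-705 splicing reporter; GFP fluorescence per well restored by corrected splicing of the IVS2-705 intron in EGFP; % of control where 0% means no effect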). To be noted: HeLa EGFP-705 splicing reporter, GFP fluorescence, 48 h; series mostly up to 38.3 µM. In outline:
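HeLa cells stably carrying EGFP interrupted by mutant beta-globin intron 2 (IVS2-705) treated 2 days at 37C with compound; 500 nM antisense PNA as control. Correct splicing read as total peak GFP intensity per well by laser-scanning cytometry.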

A short description of assay [10]: Primary qHTS for small molecule stabilizers of the endoplasmic reticulum resident proteome: Secreted ER Calcium Modulated Protein (SERCaMP) assay (AID 1508630; active = well fitted curve in the direction sought with a large enough effect; an effect the other way counts as inactive or inconclusive; also: % is scaled to controls: 0 for no effect and ±100 for the full control effect). To be noted: SH-SY5Y GLuc-SERCaMP (Gaussia luciferase released on ER calcium loss) secretion, thapsigargin, luminescence; series mostly up to 38.4 µM. The gist of the method:
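The SH-SY5Y reporter protocol was run at 3 concentrations up to 38.3 uM (primary) or 11 concentrations (follow-up): 16 h compound, 100 nM thapsigargin for 4 h, then extracellular luciferase luminescence.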

Assay [11] is described as follows: Stat Signaling Pathway (AID 446).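 Also: ME-180 cervical cancer cells given 40 pM IL-6 alongside compound; SIE-controlled beta-lactamase reporter measured as 460/530 nm FRET emission ratio; % is scaled to controls: 0 for no effect and ±100 for the full control effect.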 As to conditions: ME-180 SIE beta-lactamase reporter, IL-6 stimulated, 5 h; at 7.69 µM (top of the series) unless noted. The gist of the method:
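Normalization used AC90 stimulation (300 pM IL-6) and AC90 inhibition (125 nM pan-JAK inhibitor at 40 pM IL-6). The underlying signal is SIE-driven beta-lactamase in ME-180 cells after 5 h IL-6 exposure with compound.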

Assay [12] in a line: qHTS Assay for Identification of Small Molecule Agonists for Hypoxia Response Element Signaling Pathway (AID 914; active = well fitted activation curve with a large enough effect in the signal ratio, with a control signal flat, not every such curve was filed as active; the % refers to the signal ratio; also: % of control where 0% means no effect). To be noted: ME-180 (cervical carcinoma) HRE-bla reporter, beta-lactamase ratio, CoCl2, 17 h; activation: active compounds read high. In outline: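 HRE-bla ME-180 cells with beta-lactamase reporter under hypoxia response element, compounds with EC50 CoCl2 for 17 hours at 37 C. CCF4 substrate, 460nm/530nm emission ratio gave %Activity; AC50 from titration series.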

Assay [13] addresses Cytochrome P450 2C9 (Homo sapiens) (UniProt P11712). In words: qHTS Assay for Inhibitors and Substrates of Cytochrome P450 2C9 (AID 883; active = well fitted curve in the direction sought with a large enough effect; an effect the other way counts as inactive or inconclusive; also: nearly all actives have a fitted effect of over 60% in size; also: potency is read from the fitted curve at half-maximal effect). As to conditions: recombinant CYP2C9, luciferin-H luminescence, 60 min; series mostly up to 57.1 µM. In outline:
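10nM CYP2C9 + 100uM Luciferin-H (=KM), 25mM KPO4; cpd 10 min 37C; NADPH regen, 60 min 37C; stop/detect with P450 Glo-Buffer 20 min; luminescence. Norm. to 57uM sulphaphenazole as full inhibition.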

Assay [14] addresses Cytochrome P450 2D6 (Homo sapiens) (UniProt P10635). In words: qHTS Assay for Inhibitors and Substrates of Cytochrome P450 2D6 (AID 891; active = well fitted curve in the direction sought with a large enough effect; an effect the other way counts as inactive or inconclusive; also: potency is read from the fitted curve at half-maximal effect; nearly all actives have a fitted effect of over 60% in size). To be noted: recombinant CYP2D6, luciferin-ME EGE luminescence; series mostly up to 57.1 µM. The gist of the method: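 Luminescent read-out of luciferin formed by 5 nM human CYP2D6 demethylating 30 uM Luciferin-ME EGE (Km level) over 60 min at room temperature after NADPH regeneration addition. Data normalized to full inhibition by 1.43 uM quinidine.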

The target of assay [15] is Cytochrome P450 3A4 (Homo sapiens) (UniProt P08684). In words: qHTS Assay for Inhibitors and Substrates of Cytochrome P450 3A4 (AID 884; active = well fitted curve in the direction sought with a large enough effect; an effect the other way counts as inactive or inconclusive; also: potency is read from the fitted curve at half-maximal effect; nearly all actives have a fitted effect of over 50% in size). As to conditions: recombinant CYP3A4, Luciferin-PPXE luminescence; series mostly up to 57.1 µM. In outline: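 Luminescent readout of luciferin produced by CYP3A4 (20 nM) dealkylation of Luciferin-PPXE, 25 uM (its KM). NADPH-driven reaction ran 60 min at RT after 10 min compound preincubation; data scaled to 57 uM ketoconazole as 100% inhibition.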
Sequence of Cytochrome P450 3A4 (Homo sapiens) (P08684 whole entry, looked up): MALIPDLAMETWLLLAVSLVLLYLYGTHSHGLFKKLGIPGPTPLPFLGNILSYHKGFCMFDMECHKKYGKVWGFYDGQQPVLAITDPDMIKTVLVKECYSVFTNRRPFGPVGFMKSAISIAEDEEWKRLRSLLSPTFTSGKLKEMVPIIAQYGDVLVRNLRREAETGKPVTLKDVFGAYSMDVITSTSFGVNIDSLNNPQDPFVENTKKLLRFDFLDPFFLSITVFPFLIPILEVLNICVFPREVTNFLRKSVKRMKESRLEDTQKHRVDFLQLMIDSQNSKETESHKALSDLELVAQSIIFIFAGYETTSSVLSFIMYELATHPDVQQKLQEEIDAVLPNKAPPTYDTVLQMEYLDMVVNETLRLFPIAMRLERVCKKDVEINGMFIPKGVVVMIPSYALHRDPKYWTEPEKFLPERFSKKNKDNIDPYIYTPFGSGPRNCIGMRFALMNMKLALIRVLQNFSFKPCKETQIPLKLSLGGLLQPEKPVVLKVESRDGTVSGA

The target in assay [16] is Cytochrome P450 2C19 (Homo sapiens) (UniProt P33261). Description: qHTS Assay for Inhibitors and Substrates of Cytochrome P450 2C19 (AID 899; active = well fitted curve in the direction sought with a large enough effect; an effect the other way counts as inactive or inconclusive; also: potency is read from the fitted curve at half-maximal effect; nearly all actives have a fitted effect of over 60% in size). As to conditions: recombinant CYP2C19, luciferin-H EGE luminescence; series mostly up to 57.1 µM. In outline:
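Luminescent read-out of luciferin formed from Luciferin-H EGE (10uM, equal to KM). Enzyme 5nM in 50mM KPO4; compound added, 10 min at 37C, then NADPH regenerating system for 60 min at 37C. Full inhibition defined by 57uM ketoconazole.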

Sequence of 3',5'-cyclic-AMP phosphodiesterase 4B (Homo sapiens) (Q07343 whole entry, looked up): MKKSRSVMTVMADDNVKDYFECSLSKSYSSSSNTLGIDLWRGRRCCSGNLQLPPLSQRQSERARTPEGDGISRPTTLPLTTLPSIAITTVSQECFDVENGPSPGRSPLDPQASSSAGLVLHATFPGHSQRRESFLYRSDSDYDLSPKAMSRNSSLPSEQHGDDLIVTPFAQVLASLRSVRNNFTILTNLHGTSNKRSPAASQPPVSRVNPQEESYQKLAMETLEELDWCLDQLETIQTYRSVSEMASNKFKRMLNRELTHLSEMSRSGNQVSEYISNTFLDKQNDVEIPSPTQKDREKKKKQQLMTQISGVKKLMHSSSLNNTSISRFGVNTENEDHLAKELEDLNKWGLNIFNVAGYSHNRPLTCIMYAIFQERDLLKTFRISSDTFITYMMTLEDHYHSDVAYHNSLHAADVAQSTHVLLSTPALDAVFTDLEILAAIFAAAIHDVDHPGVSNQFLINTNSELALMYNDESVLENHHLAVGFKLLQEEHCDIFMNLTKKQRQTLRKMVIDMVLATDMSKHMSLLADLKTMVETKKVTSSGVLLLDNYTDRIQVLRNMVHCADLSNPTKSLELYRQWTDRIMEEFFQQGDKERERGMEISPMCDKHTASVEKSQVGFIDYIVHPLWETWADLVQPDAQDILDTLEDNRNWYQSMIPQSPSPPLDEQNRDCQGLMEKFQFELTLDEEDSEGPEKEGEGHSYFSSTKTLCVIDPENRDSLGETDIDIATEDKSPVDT
Sequence of Glucocorticoid receptor (Homo sapiens) (P04150 whole entry, looked up): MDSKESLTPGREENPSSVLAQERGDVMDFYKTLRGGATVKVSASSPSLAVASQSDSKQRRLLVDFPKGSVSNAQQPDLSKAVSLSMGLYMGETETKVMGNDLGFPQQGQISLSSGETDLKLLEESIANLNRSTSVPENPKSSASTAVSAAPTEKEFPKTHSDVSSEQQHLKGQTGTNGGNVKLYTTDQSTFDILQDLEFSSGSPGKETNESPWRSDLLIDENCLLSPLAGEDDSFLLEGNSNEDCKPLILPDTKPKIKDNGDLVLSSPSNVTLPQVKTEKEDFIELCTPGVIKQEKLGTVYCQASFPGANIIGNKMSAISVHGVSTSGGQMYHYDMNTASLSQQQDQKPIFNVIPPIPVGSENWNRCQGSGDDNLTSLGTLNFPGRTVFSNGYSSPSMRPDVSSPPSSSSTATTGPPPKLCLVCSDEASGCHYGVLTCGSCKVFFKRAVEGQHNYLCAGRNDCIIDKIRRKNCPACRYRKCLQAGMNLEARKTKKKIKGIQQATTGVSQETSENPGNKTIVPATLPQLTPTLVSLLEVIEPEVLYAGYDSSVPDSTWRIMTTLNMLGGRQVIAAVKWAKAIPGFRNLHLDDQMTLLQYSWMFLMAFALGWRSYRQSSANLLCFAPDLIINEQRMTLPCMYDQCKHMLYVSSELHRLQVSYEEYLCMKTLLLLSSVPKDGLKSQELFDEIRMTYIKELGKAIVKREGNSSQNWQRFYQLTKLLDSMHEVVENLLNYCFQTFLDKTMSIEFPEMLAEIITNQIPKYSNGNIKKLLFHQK
Sequence of Cytochrome P450 1A2 (Homo sapiens) (P05177 whole entry, looked up): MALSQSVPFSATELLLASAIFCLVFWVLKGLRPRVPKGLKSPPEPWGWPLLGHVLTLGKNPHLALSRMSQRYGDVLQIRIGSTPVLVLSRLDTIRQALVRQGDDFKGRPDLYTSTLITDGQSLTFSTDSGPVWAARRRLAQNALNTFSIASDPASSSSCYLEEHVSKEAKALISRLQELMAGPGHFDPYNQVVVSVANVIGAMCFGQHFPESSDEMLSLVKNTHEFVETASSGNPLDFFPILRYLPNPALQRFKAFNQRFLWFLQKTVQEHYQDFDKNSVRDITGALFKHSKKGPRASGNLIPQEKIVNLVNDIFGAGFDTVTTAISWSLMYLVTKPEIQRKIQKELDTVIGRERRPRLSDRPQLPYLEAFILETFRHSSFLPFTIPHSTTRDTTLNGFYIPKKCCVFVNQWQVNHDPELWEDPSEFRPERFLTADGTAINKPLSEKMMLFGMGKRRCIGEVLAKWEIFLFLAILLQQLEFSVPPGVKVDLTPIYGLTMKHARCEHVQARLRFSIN
Sequence of Lysosomal acid glucosylceramidase (Homo sapiens) (P04062 whole entry, looked up): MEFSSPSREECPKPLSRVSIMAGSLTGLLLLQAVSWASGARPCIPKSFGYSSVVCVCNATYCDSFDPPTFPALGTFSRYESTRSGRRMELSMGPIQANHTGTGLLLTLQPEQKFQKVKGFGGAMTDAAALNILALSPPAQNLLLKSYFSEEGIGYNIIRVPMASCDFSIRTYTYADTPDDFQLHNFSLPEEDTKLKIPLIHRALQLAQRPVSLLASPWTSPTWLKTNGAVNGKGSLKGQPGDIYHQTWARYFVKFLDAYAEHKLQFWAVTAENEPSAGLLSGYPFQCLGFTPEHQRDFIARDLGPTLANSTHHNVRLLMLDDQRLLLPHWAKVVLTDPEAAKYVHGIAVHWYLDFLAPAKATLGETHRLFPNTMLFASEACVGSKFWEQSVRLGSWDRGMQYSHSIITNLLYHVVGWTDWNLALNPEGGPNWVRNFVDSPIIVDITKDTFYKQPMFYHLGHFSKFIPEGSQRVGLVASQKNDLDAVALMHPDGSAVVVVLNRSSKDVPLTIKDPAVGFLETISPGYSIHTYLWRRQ
Sequence of Cytochrome P450 2C9 (Homo sapiens) (P11712 whole entry, looked up): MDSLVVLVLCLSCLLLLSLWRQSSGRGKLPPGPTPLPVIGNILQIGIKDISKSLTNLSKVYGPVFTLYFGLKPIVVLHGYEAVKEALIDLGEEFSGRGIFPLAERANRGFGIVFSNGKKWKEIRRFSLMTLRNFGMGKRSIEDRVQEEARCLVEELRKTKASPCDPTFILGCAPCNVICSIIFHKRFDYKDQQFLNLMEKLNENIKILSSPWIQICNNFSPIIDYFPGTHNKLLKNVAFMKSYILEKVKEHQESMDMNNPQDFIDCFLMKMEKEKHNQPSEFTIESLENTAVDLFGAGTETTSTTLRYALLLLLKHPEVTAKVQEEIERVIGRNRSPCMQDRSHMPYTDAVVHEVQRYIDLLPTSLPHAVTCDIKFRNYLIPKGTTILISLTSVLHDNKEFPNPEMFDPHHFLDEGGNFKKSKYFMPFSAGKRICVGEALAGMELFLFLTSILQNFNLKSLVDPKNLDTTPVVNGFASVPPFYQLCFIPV
Sequence of Cytochrome P450 2D6 (Homo sapiens) (P10635 whole entry, looked up): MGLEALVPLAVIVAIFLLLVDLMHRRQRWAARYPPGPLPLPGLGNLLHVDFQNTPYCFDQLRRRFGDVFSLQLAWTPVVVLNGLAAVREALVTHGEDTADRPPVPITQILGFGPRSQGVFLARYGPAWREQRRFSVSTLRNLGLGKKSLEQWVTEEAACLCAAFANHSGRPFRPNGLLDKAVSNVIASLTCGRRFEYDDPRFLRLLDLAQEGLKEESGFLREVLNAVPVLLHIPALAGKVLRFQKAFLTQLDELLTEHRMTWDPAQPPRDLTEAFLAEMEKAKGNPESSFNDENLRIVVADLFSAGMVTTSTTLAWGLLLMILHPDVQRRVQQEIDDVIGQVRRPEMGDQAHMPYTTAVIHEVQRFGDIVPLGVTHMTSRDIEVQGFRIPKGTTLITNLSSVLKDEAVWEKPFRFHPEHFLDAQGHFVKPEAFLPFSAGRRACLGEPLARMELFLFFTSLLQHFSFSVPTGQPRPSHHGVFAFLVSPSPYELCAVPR
Sequence of Cytochrome P450 2C19 (Homo sapiens) (P33261 whole entry, looked up): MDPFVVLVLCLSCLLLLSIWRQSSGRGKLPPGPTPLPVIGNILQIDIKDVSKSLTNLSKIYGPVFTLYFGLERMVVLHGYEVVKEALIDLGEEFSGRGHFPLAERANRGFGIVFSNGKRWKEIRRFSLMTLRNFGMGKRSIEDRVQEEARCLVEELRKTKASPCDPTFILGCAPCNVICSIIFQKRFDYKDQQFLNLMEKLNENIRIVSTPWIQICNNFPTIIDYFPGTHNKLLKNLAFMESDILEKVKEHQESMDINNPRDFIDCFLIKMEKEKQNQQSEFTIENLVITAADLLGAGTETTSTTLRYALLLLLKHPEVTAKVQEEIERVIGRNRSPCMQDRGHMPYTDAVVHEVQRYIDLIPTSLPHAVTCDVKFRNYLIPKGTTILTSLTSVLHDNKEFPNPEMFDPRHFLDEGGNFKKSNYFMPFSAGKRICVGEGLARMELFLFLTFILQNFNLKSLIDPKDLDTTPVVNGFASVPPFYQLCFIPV

On to `CN(C)c1ccc(-c2nc(NC3CCNCC3)c3ccccc3n2)cc1`, for which the Potency was 7.09 µM (active) in [1], 15.8 µM (active) in assay [3], greater than 46 µM in [4] and greater than 46 µM in [5]. The activity change, negative = inhibition in assay [2] was 4.91%. Further, the Potency entry in [6], in assay [7] and in assay [8] was “inactive” each time. The compound was classed as inactive in assay [9] and in assay [10].

Regarding `N#Cc1ccc(CN2CCC3(CC2)CCN(C(=O)c2csnn2)CC3)cc1`, the Potency in assay [1] is greater than 11.4 µM; in assay [5] it was greater than 46 µM. In addition, the activity change, negative = inhibition in [2] was 3.47%. The Potency entry in assay [3], in assay [6] and in assay [7] was “inactive” throughout. For the same compound, the activity, negative = inhibition in [11] was -1.95%. Moreover, in assay [10], the outcome was inactive.

Regarding `O=C(c1ccco1)N1CCC2(CCCN(Cc3ccccc3)C2)CC1`, the figures for the Potency in assay [1] and in [5] were greater than 11.4 µM and greater than 46 µM, respectively. In addition, the activity change, negative = inhibition in [2] is -8.21%. Also, the Potency result in assay [3], in assay [6], in assay [7] and in assay [8] was “inactive” each time. Moreover, in assay [11], the activity, negative = inhibition was 10.9%. In addition, in [12], the activation was 3.78%. Further, the result in assay [10] was inactive.

For `Cc1nc2cnc(Oc3cccc(Cl)c3)nc2n(CCc2ccccc2)c1=O`, the Potency in [1] is greater than 11.4 µM; in assay [3], 12.6 µM (active); in assay [4], greater than 9.22 µM; in assay [5] it was greater than 46 µM. In addition, in assay [2], the activity change, negative = inhibition was 2.12%. In addition, the activity, negative = inhibition in assay [11] was 18.7%. The Potency result in assay [6] is “inactive”. Besides, in [10], the result was inactive.

Turning to `COC(=O)N1CCC2(CC1)CCN(c1ccncc1)CC2`, the values for the Potency in [1] and in [5] were greater than 11.4 µM and greater than 46 µM, respectively. In addition, the activity change, negative = inhibition in [2] was 6.46%. The Potency result in assay [3], in [6] and in assay [7] was “inactive” throughout. Further, in assay [11], the activity, negative = inhibition is 20.2%. For the same compound, the result in assay [10] was inactive.

As for `O=C(c1cccc(F)c1)N1CCC2(CCCN(Cc3ccncc3)C2)CC1`, the Potency in [1] is greater than 11.4 µM; in [3], 15.8 µM (active); in assay [5] it was greater than 46 µM; in assay [13], 631 nM (active); in assay [14] it was 7.94 µM (active). In addition, the activity change, negative = inhibition in [2] is -4.41%. For the same compound, in assay [11], the activity, negative = inhibition was -4.85%. For the same compound, the Potency entry in [6], in [7] and in [8] was “inactive” in each case. The outcome in assay [10] was inactive.

With `O=S(=O)(c1ccccc1)N1CCC2(CCCN(Cc3ccncc3)C2)CC1`, the Potency is greater than 11.4 µM in assay [1]; 12.6 µM (active) in [3]; greater than 46 µM in assay [5]; 3.98 µM (active) in assay [15]; 316 nM (active) in assay [16]. Further, the activity change, negative = inhibition in assay [2] was -20.2%. Also, the activity, negative = inhibition in assay [11] was -3.44%. For the same compound, the Potency result in [6], in assay [7] and in [8] was “inactive” in each case. In assay [10], the outcome was inactive.

As to `CNc1nc(-c2ccc(N(C)C)cc2)nc2ccccc12`, the Potency was 6.77 µM (active) in assay [1], 0.2 µM (active) in assay [3], greater than 46 µM in assay [4] and greater than 46 µM in [5]. Also, the activity change, negative = inhibition in assay [2] was 15.8%; in assay [13], 108% [at 2.29 µM]. For the same compound, the Potency entry in assay [6], in [7] and in assay [8] was “inactive” in each case. The compound was classed as inactive in [9] and in [10].

(Values after PubChem BioAssay (NCATS).)
